From article PMC7819943, “Rice protein-binding microarrays: a tool to detect cis-acting elements near promoter regions in rice” come the findings set out here.

Over roughly 39,000 sequences, “fluorescence intensity (a.u.)” has its median near 4,300; the highest 2% begin near 39,000. This is one part of a sample in which the highest values are shown more often than they occur.

This assay addresses T1, OsSMF1 (Oryza sativa, UniProt Q6ZLB0 1-436).
T1 sequence: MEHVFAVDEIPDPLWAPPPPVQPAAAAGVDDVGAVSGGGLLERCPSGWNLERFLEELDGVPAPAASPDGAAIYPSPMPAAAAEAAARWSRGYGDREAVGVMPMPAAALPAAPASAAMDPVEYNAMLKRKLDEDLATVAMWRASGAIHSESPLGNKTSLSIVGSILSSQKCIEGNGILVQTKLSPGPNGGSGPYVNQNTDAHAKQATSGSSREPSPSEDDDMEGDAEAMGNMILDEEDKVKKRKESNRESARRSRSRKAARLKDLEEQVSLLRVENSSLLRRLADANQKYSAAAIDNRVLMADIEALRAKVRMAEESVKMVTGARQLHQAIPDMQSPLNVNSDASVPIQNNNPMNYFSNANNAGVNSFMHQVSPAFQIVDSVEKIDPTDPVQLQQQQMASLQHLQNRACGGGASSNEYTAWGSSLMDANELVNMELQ
Description: protein-binding microarray (RPBM); PBS, 2% BSA, 51.3 ng/ul salmon testes DNA, 50 uM zinc acetate, 200 nM TF, 25 C, 1 h; high values mean tight binding. To be noted: protein: recombinant; tags: N-terminal polyhistidine and DsRed monomer fusion (pET32a); chain copies: 2; label: CyDye5-dUTP incorporated in the synthesized complementary strand; 3' TTTTT single-stranded linker to array surface; dsDNA, one strand shown. Summed up:
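Binding signal here means per-feature fluorescence intensity in arbitrary units. The values were read on an Axon 4000B scanner after a custom Agilent array, double-stranded by primer extension with Cy5-dUTP, was incubated with 200 nM protein at 25 °C for 1 h in PBS with 2% BSA, salmon testes DNA and 50 µM zinc acetate, then washed. The proteins were transcription factors with an N-terminal polyhistidine tag and DsRed, expressed in E. coli BL21-CodonPlus and purified on Ni–NTA.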
As for “TCGATTGGGGATTGGGGATTGGGGATCAGGAGGGATGGGGCGGAGTCACCTAGTGCAG”, the binding signal was 4350 fluorescence intensity (a.u.). For “CGCTGTGGTGTGCAGCGGCGGTGCCACGTCCCTATTTAAACGGAGTCACCTAGTGCAG”, the binding signal is 10900 fluorescence intensity (a.u.). Take “TCCGCGGCCCCGCTGGCCCACACGCATGCGTCCAAACAGCCGGAGTCACCTAGTGCAG”: the binding signal is 3940 fluorescence intensity (a.u.). For the sequence “ACTAAATCCTCAACCACCTCATATGTTTATGTACCATCGACGGAGTCACCTAGTGCAG”, the binding signal was 3510 fluorescence intensity (a.u.). For the sequence “CATCAAACAACCAGTTTCTTAGGATGTCTTTTAACCGTGACGGAGTCACCTAGTGCAG”, the binding signal was 23200 fluorescence intensity (a.u.).

“AGCTCAGCTGTCACGGTGTCACCTGTCAGCGCCCACAACTCGGAGTCACCTAGTGCAG”: the binding signal is 6140 fluorescence intensity (a.u.). The same measure for “GTTCCACATGTCATCCTCTCCCTTTCTTCTTCCTCCCCTCCGGAGTCACCTAGTGCAG”: 3930 fluorescence intensity (a.u.); for “GCCGTTGTCCGAAGGTTCAGCATATTGCTGACATATTGCCCGGAGTCACCTAGTGCAG”: 4940 fluorescence intensity (a.u.). The result for “GATTGATGAGGCCGCAAAGCCTGGCTGCCTGCCTGCTTCTCGGAGTCACCTAGTGCAG” reads 54300 fluorescence intensity (a.u.); that for “GTGGCCACTTGCATCAGCCGGCCATGAGTGGAGGGGTAAGCGGAGTCACCTAGTGCAG”, 49700 fluorescence intensity (a.u.).

Turning to “AGACCGCTCGCGCGTACGTGACGCGATCGGGCAGCGCGGGCGGAGTCACCTAGTGCAG”, the binding signal was 4060 fluorescence intensity (a.u.). The result for “ACAAATTATAAGTAACAAACTTTTGTGACGTATAGTAGCCCGGAGTCACCTAGTGCAG” reads 4440 fluorescence intensity (a.u.).

“GTTGTCAAATGAGTCAATTAGATATTTCCAACCCACACTACGGAGTCACCTAGTGCAG”: the binding signal was 4900 fluorescence intensity (a.u.). The same measure for “GGGTTCGATTCCCCGCACCTCCAATATAAAACGTTTTCTTCGGAGTCACCTAGTGCAG”: 3420 fluorescence intensity (a.u.). The same measure for “CTATGTTTTACACTTACACTCCTATCAAAATCCTACGTTTCGGAGTCACCTAGTGCAG”: 22600 fluorescence intensity (a.u.); for “TTAGTATTTAAAATTTAAAAGCAAAGTCATTCTCCTTCTACGGAGTCACCTAGTGCAG”: 8610 fluorescence intensity (a.u.). With “GCGGTTTATGTACACGTCAGCATTTTGCTTCCTTCCTTCCCGGAGTCACCTAGTGCAG”, the binding signal is 47800 fluorescence intensity (a.u.). Turning to “GTTAATGGTGACTTTATTTTCGTCTGTTACAAAACGGAAGCGGAGTCACCTAGTGCAG”, the binding signal was 3250 fluorescence intensity (a.u.).

“AGAGCAGATCCCCTGTCACGCCGACGCCGCCGCCGCCACCCGGAGTCACCTAGTGCAG”: the binding signal was 5410 fluorescence intensity (a.u.). For the sequence “GCAGGCGTCGGTTTCGCGGCTGGCAGCGGCGGCTCGCTCACGGAGTCACCTAGTGCAG”, the binding signal was 3200 fluorescence intensity (a.u.). As for “ATTCTTGCTACCTATAATTGCAACATGACAGAGTGTTAAGCGGAGTCACCTAGTGCAG”, the binding signal is 3480 fluorescence intensity (a.u.). In the case of “AGTGGAAGCAGGTCTTTTACTGATCGATCAAGGTCTGATGCGGAGTCACCTAGTGCAG”, the binding signal was 16800 fluorescence intensity (a.u.). As to “CGGCGAAGTAGCAAGGGTTGAGTCTGCATCATCAACCAATCGGAGTCACCTAGTGCAG”, the binding signal was 3370 fluorescence intensity (a.u.).

In the case of “CTCAAAGCATTATAAAACTTGCTGGCTTTGTCCCCTTCATCGGAGTCACCTAGTGCAG”, the binding signal is 3250 fluorescence intensity (a.u.). In the case of “GAGCTTCTGACTCATCTTTACTAGGAAGGGTCTTTTCAAGCGGAGTCACCTAGTGCAG”, the binding signal was 39100 fluorescence intensity (a.u.). Take “CACCCGTGCGTAATCATGACGCCGGGGTGACGTCACCATCCGGAGTCACCTAGTGCAG”: the binding signal is 30200 fluorescence intensity (a.u.). For “ATTTCCAGTAAAAGTGGCATTGTTCAGACTTCAGTCATTACGGAGTCACCTAGTGCAG”, the binding signal is 3530 fluorescence intensity (a.u.). As for “GATAACCGTAACTAACCGGCTTGGTCAGCAAGCCAAAGTGCGGAGTCACCTAGTGCAG”, the binding signal was 6310 fluorescence intensity (a.u.). The result for “ATGTCAGGATGCCACGTCACACCCTTTCTTTCCCCTCCTCCGGAGTCACCTAGTGCAG” reads 45200 fluorescence intensity (a.u.); that for “ATAAAGTAACACATACACAAAGCCACATCATCAATATTTTCGGAGTCACCTAGTGCAG”, 8990 fluorescence intensity (a.u.); that for “TGTTCTAACAATAGCATTTCTTGCATTTAACTATGTTCCTCGGAGTCACCTAGTGCAG”, 52900 fluorescence intensity (a.u.).

With “GTACAGCAGGAATCGCTGCTGGCGTCGCTTCGTCGGTTGTCGGAGTCACCTAGTGCAG”, the binding signal is 65100 fluorescence intensity (a.u.).

As for “CAGTCAGTCAGTAGGTTCCCAGAATTTTCTCCCTGCAAACCGGAGTCACCTAGTGCAG”, the binding signal was 50200 fluorescence intensity (a.u.). Consider “CGTCGATGGCGTGCGTGAGAGCCTCCACGCCTTGCTGCCGCGGAGTCACCTAGTGCAG”, for which the binding signal is 4660 fluorescence intensity (a.u.). Consider “GGCCCACGCCGGCAGATCAGGTGGGGAGAGAAGCTCCGCCCGGAGTCACCTAGTGCAG”, for which the binding signal is 14700 fluorescence intensity (a.u.).

As for “TCAGGTGAAATCTGCTTCAGCCATATTCATTGGTAATCAGCGGAGTCACCTAGTGCAG”, the binding signal was 3600 fluorescence intensity (a.u.). “TTCCGGCATGCTCAACAATTGGTCCAGGTGTTTGTTCCAGCGGAGTCACCTAGTGCAG”: the binding signal was 42200 fluorescence intensity (a.u.).

Consider “CAATCTGTCATCTCTTTACCAGTCTCATTGACATGTGGGCCGGAGTCACCTAGTGCAG”, for which the binding signal was 3270 fluorescence intensity (a.u.). The result for “TGCTGCTCTTGACACCACGTCGTTGCTGCCCTGCTTCCACCGGAGTCACCTAGTGCAG” reads 3810 fluorescence intensity (a.u.). Consider “TTCCTCGCCAACGTAAGCCAATAACATTGTGACGCAATCTCGGAGTCACCTAGTGCAG”, for which the binding signal is 5820 fluorescence intensity (a.u.). The same measure for “ATGTGACTACCACCTCTAAATTTATCTATTTTATTCACTCCGGAGTCACCTAGTGCAG”: 18600 fluorescence intensity (a.u.).

Regarding “CAAATATATTATCAAAATATATTCAATGCTAAATTTAATGCGGAGTCACCTAGTGCAG”, the binding signal was 5300 fluorescence intensity (a.u.).
